# Laboratory results from paper PMC4336329 (PLoS ONE, 2015).
# The whole screen tested about 310,000 compounds, of which about 14,000 (4.5%) showed an effect of 50% or more. The effect is printed as a negative number. The sample holds strong results, similar compounds and a random draw of the others, so the mix is not that of the screen.
# Molecular target: human ether-à-go-go-related gene (hERG) potassium channel (human, UniProt Q12809)
# Assay: primary screen, population patch clamp on CHO cells stably expressing hERG; higher = less effect of the substance
# 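Further: peak tail current of the secondary pulse compared with the same well before compound.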
# human ether-à-go-go-related gene (hERG) potassium channel, sequence (Q12809 whole entry, looked up): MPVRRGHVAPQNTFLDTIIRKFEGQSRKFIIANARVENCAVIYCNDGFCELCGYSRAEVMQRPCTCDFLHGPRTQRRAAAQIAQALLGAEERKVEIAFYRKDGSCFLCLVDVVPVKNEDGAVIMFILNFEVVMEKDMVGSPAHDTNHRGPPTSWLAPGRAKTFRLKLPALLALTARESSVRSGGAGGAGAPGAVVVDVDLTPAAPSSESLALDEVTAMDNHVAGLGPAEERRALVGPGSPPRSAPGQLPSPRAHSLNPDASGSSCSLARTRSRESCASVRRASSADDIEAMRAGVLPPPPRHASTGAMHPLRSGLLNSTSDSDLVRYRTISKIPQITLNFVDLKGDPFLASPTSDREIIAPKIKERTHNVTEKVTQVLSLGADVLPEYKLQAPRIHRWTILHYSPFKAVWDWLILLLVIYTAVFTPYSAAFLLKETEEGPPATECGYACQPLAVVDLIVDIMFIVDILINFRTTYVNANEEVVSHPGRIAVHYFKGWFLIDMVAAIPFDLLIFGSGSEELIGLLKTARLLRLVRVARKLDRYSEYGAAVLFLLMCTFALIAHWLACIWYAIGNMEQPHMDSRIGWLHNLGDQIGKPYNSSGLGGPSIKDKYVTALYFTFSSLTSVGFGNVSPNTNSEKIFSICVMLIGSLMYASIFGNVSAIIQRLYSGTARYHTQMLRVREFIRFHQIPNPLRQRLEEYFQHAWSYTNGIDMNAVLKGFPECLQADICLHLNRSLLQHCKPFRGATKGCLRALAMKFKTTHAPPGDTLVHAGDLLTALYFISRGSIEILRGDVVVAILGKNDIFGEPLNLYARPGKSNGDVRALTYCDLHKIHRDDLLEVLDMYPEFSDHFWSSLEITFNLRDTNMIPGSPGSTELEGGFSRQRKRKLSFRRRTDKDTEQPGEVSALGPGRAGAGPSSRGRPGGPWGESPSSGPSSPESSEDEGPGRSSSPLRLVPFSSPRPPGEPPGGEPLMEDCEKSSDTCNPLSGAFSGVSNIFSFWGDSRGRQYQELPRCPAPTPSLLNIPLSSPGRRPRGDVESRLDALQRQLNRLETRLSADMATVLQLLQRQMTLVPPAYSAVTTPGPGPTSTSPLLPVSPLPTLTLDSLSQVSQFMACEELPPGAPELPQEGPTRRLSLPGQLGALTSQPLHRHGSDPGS
row,SMILES,"hERG current change (%, negative = inhibition) at 10uM"
1,CCN1CCN(c2oc(COc3ccc(Cl)cc3)nc2C#N)CC1,-77%
2,COc1ccc2c(c1)[nH]c1c(=O)n(CC3CCCO3)cnc12 (centres unmarked),11.1%
3,COc1cc(/C=C2\SC(=O)NC2=O)ccc1Oc1ccc([N+](=O)[O-])cc1[N+](=O)[O-],20.2%
4,Cc1ccc(OCC(=O)NCC(=O)Nc2ccc(F)cc2)c([N+](=O)[O-])n1,-40.3%
5,CCCCn1c(N)c(C(=O)OCCOC)c2nc3ccccc3nc21,-42.4%
6,COc1ccccc1CCNC(=O)CSc1nc(-c2ccco2)cc(C(F)(F)F)n1,27.1%
7,O=C(Cc1ccccc1)N/N=C/c1cc2c(cc1Cl)OCO2,1.85%
8,Cc1cccc(OCC(=O)Nc2ccc3c(C)cc(=O)oc3c2)c1,1.59%
9,CC(C)(C)C1CCC(OC(=O)C[N+]2(C)CCCCC2)CC1.[I-] (centres unmarked),23.1%
10,CCn1cc(C(=O)NCCCN2CCCC2)c(=O)c2cc(S(=O)(=O)N3CCc4ccccc4C3)ccc21,-8.75%
11,CC1(C)CC(=O)C=C(Nc2ccccc2O)C1,15.7%
12,Cc1c(C#N)c(N)nc(Cl)c1C#N,25.9%
13,Cn1cnnc1Sc1cc(N2CCN(S(=O)(=O)c3ccccc3)CC2)ccc1[N+](=O)[O-],-60.5%
14,CCOc1ccc(CN(C(=O)c2oc3cc(C)ccc3c2C)C2CCS(=O)(=O)C2)cc1 (centres unmarked),-10%
15,CCCn1c(CN2CCN(C)CC2)nc2ccccc21,-9.68%
16,O=C(Nc1nc2ccccc2n1CCN1CCOCC1)c1ccccc1,-6.69%
17,CCn1c(COc2ccccc2)nnc1SCc1ccc(C#N)cc1,-54.1%
18,Cc1cc(NO)c(C(C)C)cc1N=O,-2.87%
19,COc1ccccc1CNC(=O)c1cnccn1,0.0654%

row,SMILES,"hERG current change (%, negative = inhibition) at 10uM"
1,COc1ccc(C(=O)C2CCCN(Cc3cc(Cl)ccc3O)C2)c(OC)c1 (centres unmarked),-26.8%
2,Cc1ccc(C(=O)N/C(=C\c2cccs2)C(=O)NCCc2ccccn2)cc1C,-1.92%
3,Cc1cc(Br)cc(Cl)c1OCC(=O)N1CCN(C(=O)c2ccco2)CC1,-63.3%
4,CCOc1ccccc1N(CC(=O)NC(C)(C)C)C(=O)CCC(=O)Nc1nccs1,-4.92%
5,CCC1CCCCN1CC(O)COCc1cccc(OC)c1 (centres unmarked),3.15%
6,CN(C)CCN(C(=O)c1ccc(C(=O)c2ccccc2)cc1)c1nc2cc3c(cc2s1)OCO3.Cl,3.43%
7,O=c1c2c3c(sc2n(CCN2CCCCC2)c(=O)n1Cc1ccco1)CCCCC3,-69.1%
8,COC(=O)c1c(NC(=O)C(C)C)sc2c1CCN(Cc1ccccc1)C2.Cl,-38.4%
9,COc1ccc(-n2c(Cc3cc(=O)[nH]c(=O)[nH]3)nnc2SCC(=O)Nc2cc(C(F)(F)F)ccc2Cl)cc1,-3.73%
10,CC(C)c1nnc(NC(=O)CC(=O)Nc2ccccc2C(=O)O)s1,4.72%
11,COc1ccc(CNC(=O)C(c2ccc(C)o2)N(C(=O)c2csnn2)c2ccc(C(C)C)cc2)cc1 (centres unmarked),-42.9%
12,O=C(NCCC(=O)N1CCCCC1)c1ccccc1Cl,-14.2%
13,CCOc1ccc(N(CC(=O)Nc2ccc(OC)cc2)S(C)(=O)=O)cc1,3.39%
14,Cc1ccc(S(=O)(=O)N(C)c2ccc(C(=O)O)cc2)cc1,-17.1%
15,COc1ccc(-c2nc(Cn3c(SCc4ccc(C)cc4)nc4ccncc43)c(C)o2)cc1OC,-52%
16,Cc1ccc2c(c1)nnc1nnc(SCC(=O)O)n12,3.45%
17,CCOC(=O)c1nc2cc3n(c(C)c-2c1C)C(C)C(C)=C3C.Cl (centres unmarked),-42.8%
18,CCCNC(=O)C1(CC2CC(c3ccccc3)=NO2)CCNCC1 (centres unmarked),23.5%
19,COc1ccc(-c2cn[nH]c2-c2ccc(OCC(=O)NN)cc2O)cc1,17.4%

row,SMILES,"hERG current change (%, negative = inhibition) at 10uM"
1,CC(=O)c1cccc(NC(=O)CCOc2ccccc2)c1,6.88%
2,Cc1nnc(NC(=O)CSc2nnc(-c3ccc(S(=O)(=O)N4CCCC4)cc3)n2C)s1,-3.39%
3,COc1cc([N+](=O)[O-])ccc1NC(=O)CN1CCN(C(=O)c2ccco2)CC1,-78.4%
4,COc1cc2c(C(=O)OCCN(C)C)c(CSc3ccccc3)n(C)c2cc1Br,5.67%
5,Cc1ccc(N(C(=O)c2snc(C(N)=O)c2N)C(C(=O)NCC2CCCO2)c2c[nH]c3ccccc23)cc1 (centres unmarked),-6.36%
6,C=CCNC(=O)CCCc1ccccc1,7.65%
7,NC(=O)CN1C2CCC1CC(NC(=O)C1CC1)C2 (centres unmarked),14.7%
8,O=C(Cc1nnc(NC(=O)c2ccccc2)s1)N/N=C\c1ccc(O)c(O)c1,23.4%
9,CCc1ccc2c(CC(=O)Nc3cccc(S(=O)(=O)N4CCOCC4)c3)coc2c1,-0.796%
10,O=C(O)CCCCCN1C(=O)/C(=C\c2ccc(-c3ccc(Cl)cc3)o2)SC1=S,18%
11,COc1ccnc(Oc2ccc(F)cc2)c1C(=O)N/C=N/OCc1c(Cl)cccc1Cl,-5.9%
12,COc1ccc(Cl)cc1C(=O)N1CCC2(CC1)CC(=O)c1ccccc1O2,-80.5%
13,CC(C)c1ccc(NC(=O)[C@@H](C)NC(=O)[C@@H]2Cc3ccccc3CN2)cc1,-29.2%
14,CCOC(=O)c1cnc2ccc(OC)cc2c1NCCN1CCOCC1,-48.5%
15,COc1ccc(C(=O)CN2CCN(S(=O)(=O)c3cccc([N+](=O)[O-])c3)CC2)cc1OC,-5.28%
16,CCC(C)(C)n1nnnc1C(c1ccc(C)cc1)N1CCN(Cc2ccc3c(c2)OCO3)CC1 (centres unmarked),-50.3%
17,CC1CCCN(CCCNC(=O)C2CC(=O)N(c3ccc(F)c(Cl)c3)C2)C1 (centres unmarked),-37.9%
18,COc1ccc(N2CCN(C(=O)c3ccccc3F)CC2)c([N+](=O)[O-])c1,-51.3%
